# Read-outs that look alike come from different tables or passages of the source.
# Key:
# Parameters in all cases: species or system human, MV4-11 + K-562 + COLO205 + SK-N-BE2 + OVCAR-8
# CDK10 = conditions: read-out: apparent Kd, n = 1
# MAP4K2 = conditions: read-out: apparent Kd, n = 1
# DDR1 = conditions: read-out: apparent Kd, n = 1
# IKBKE = conditions: read-out: apparent Kd, n = 1
# MAP4K3 = conditions: read-out: apparent Kd, compound concentrations: 100 nM and 1000 nM (sheet 'Samples'), n = 1
# MAP4K5 = conditions: read-out: apparent Kd, compound concentrations: 100 nM and 1000 nM (sheet 'Samples'), n = 1
# NEK9 = conditions: read-out: apparent Kd, n = 1
# RPS6KA1 = conditions: read-out: apparent Kd, compound concentrations: 100 nM and 1000 nM (sheet 'Samples'), n = 1
# SLK = conditions: read-out: apparent Kd, compound concentrations: 100 nM and 1000 nM (sheet 'Samples'), n = 1
# TP53RK = conditions: read-out: apparent Kd, compound concentrations: 100 nM and 1000 nM (sheet 'Samples'), n = 1
# TEC = conditions: read-out: apparent Kd; compound concentrations:100 nM and 1000 nM (sheet 'Samples'); n = 1
# AKT3 = conditions: read-out: apparent Kd, n = 1
# STK11 = conditions: read-out: apparent Kd; compound concentrations: 100 nM and 1000 nM (sheet 'Samples'), CATDS: 2.1927929235579201E-2; n = 1
# ACVR1 = conditions: read-out: apparent Kd, n = 1
# PIK3C3 = conditions: read-out: apparent Kd; compound concentrations:100 nM and 1000 nM (sheet 'Samples'); n = 1
# MAP2K2 = conditions: read-out: apparent Kd, n = 1
# TGFBR1 = conditions: read-out: apparent Kd; compound concentrations: 100 nM and 1000 nM (sheet 'Samples'), CATDS: 6.2904955022957598E-3; n = 1
# [1] = compound concentrations:100 nM and 1000 nM (sheet 'Samples')
structure (smiles),measurement,setting,value
Cc1ccc2c(-c3ccncc3)c(-c3ccc(F)cc3)nn2c1.Cl [GW461484A],potency estimated from few doses,CDK10; [1],1410 nM
Cc1cccc(-c2nc(Nc3ccncc3)c3sccc3n2)n1 [GW869641X],potency estimated from few doses,MAP4K2; [1],669 nM
Cc1cccc(Nc2nc(N[C@H]3CCCC[C@H]3N)ncc2C(N)=O)c1.Cl [GSK986310C],potency estimated from few doses,MAP4K2; [1],2080 nM
COc1ccc(Nc2ncc(C#N)c(Nc3ccccc3C(N)=O)n2)cc1N1CCN(C)CC1.Cl [GSK1558669A],potency estimated from few doses,"CDK10; compound concentrations: 100 nM and 1000 nM (sheet 'Samples'), CATDS: 6.1619993305959599E-3",1450 nM
same,potency estimated from few doses,"DDR1; compound concentrations: 100 nM and 1000 nM (sheet 'Samples'), CATDS: 8.5132006877523293E-3",319 nM
same,potency estimated from few doses,"IKBKE; compound concentrations: 100 nM and 1000 nM (sheet 'Samples'), CATDS: 7.4158435365071704E-3",548 nM
same,potency estimated from few doses,MAP4K3; CATDS: 1.16453060646116E-2,123 nM
same,potency estimated from few doses,MAP4K5; CATDS: 7.4217938627351198E-3,546 nM
same,potency estimated from few doses,"NEK9; compound concentrations: 100 nM and 1000 nM (sheet 'Samples'), CATDS: 1.04770728264292E-2",164 nM
same,potency estimated from few doses,RPS6KA1; CATDS: 1.0869541528388701E-2,148 nM
same,potency estimated from few doses,SLK; CATDS: 1.35175429318502E-2,84.7 nM
CC(C)N1CCC(n2cnc(-c3ccc(F)cc3)c2-c2ccnc(N)n2)CC1 [SB-223132],potency estimated from few doses,DDR1; [1],928 nM
CONC1=NC(=O)/C(=C/c2ccc3ncccc3c2)S1 [RO4613269-000],potency estimated from few doses,TP53RK; CATDS: 0.12819898124354101,2200 nM
O=C1NC(=O)C(N2CCc3ccccc32)=C1c1ccccc1Cl [SB-373598],potency estimated from few doses,TEC,904 nM
CCn1c(-c2nonc2N)nc2c(C#CC(C)(C)O)nc(CN3CCCC3)cc21 [GSK1000163A],potency estimated from few doses,"AKT3; compound concentrations: 100 nM and 1000 nM (sheet 'Samples'), CATDS: 0.185643756681795",1430 nM
CNCC#Cc1c(F)ccc2c1/C(=C/c1[nH]ccc1OC)C(=O)N2.Cl [RO0281601-001],potency estimated from few doses,STK11,1930 nM
CN(C)CC(O)COc1ccc(Nc2nccc(-c3cnn4nc(N5CCOCC5)ccc34)n2)cc1 (stereo not drawn) [GW767488X],potency estimated from few doses,ACVR1; [1],455 nM
same,potency estimated from few doses,CDK10; [1],1360 nM
same,potency estimated from few doses,IKBKE; [1],2010 nM
same,potency estimated from few doses,NEK9; [1],314 nM
same,potency estimated from few doses,PIK3C3,581 nM
CNCc1ccc(-c2cc(-c3nc(-c4ccc(S(=O)(=O)C(C)C)cc4)cnc3N)on2)cc1 [VE-822],potency estimated from few doses,ACVR1; [1],81 nM
same,potency estimated from few doses,AKT3; [1],1760 nM
same,potency estimated from few doses,MAP2K2; [1],1700 nM
same,potency estimated from few doses,PIK3C3,500 nM
CCn1c(-c2nonc2N)nc2c(C#CC(C)(C)O)nc(O[C@@H](CN)c3ccccc3)cc21.O=C(O)C(F)(F)F [GSK1007102B],potency estimated from few doses,AKT3; [1],719 nM
CN(c1ccc(NC(=O)NCCN2CCOCC2)cc1)c1ccnc(Nc2ccc(CS(C)(=O)=O)cc2)n1.Cl [GW830365A],potency estimated from few doses,"DDR1; compound concentrations: 100 nM and 1000 nM (sheet 'Samples'), CATDS: 4.92942958534755E-2",1360 nM
O=C1N=C(NCc2cccs2)O/C1=C\c1ccc2ncccc2c1 [RO4624208-000],potency estimated from few doses,TP53RK; CATDS: 4.7970425138991198E-2,1610 nM
CCCc1cc(N2CCCN(C)CC2)nc2sc3c(N)ncnc3c12 [BI00604564],potency estimated from few doses,"AKT3; compound concentrations: 100 nM and 1000 nM (sheet 'Samples'), CATDS: 0.13900414431421401",1920 nM
Cc1cccc(Nc2nc(N[C@H]3CCNC3)ncc2C(N)=O)c1.Cl [GSK2197149A],potency estimated from few doses,PIK3C3,1110 nM
O=C(O)C(F)(F)F.O=C(O)C(F)(F)F.O=c1[nH]ccc2nc(N[C@@H]3CCCNC3)nc(Nc3ccc(S(=O)(=O)N4CCOCC4)cc3)c12.O=c1[nH]ccc2nc(N[C@@H]3CCCNC3)nc(Nc3ccc(S(=O)(=O)N4CCOCC4)cc3)c12 [GSK2177277A],potency estimated from few doses,"ACVR1; compound concentrations: 100 nM and 1000 nM (sheet 'Samples'), CATDS: 7.8898197775333495E-3",605 nM
same,potency estimated from few doses,"CDK10; compound concentrations: 100 nM and 1000 nM (sheet 'Samples'), CATDS: 2.6189541098699299E-2",32 nM
same,potency estimated from few doses,"MAP2K2; compound concentrations: 100 nM and 1000 nM (sheet 'Samples'), CATDS: 5.9505583835806203E-3",2520 nM
same,potency estimated from few doses,"MAP4K2; compound concentrations: 100 nM and 1000 nM (sheet 'Samples'), CATDS: 1.18083453898033E-2",173 nM
same,potency estimated from few doses,MAP4K3; CATDS: 1.3665369195518201E-2,120 nM
same,potency estimated from few doses,MAP4K5; CATDS: 2.1531310564231101E-2,45.7 nM
same,potency estimated from few doses,RPS6KA1; CATDS: 7.3742407001506898E-3,792 nM
same,potency estimated from few doses,SLK; CATDS: 7.3686549547766099E-3,794 nM
same,potency estimated from few doses,TGFBR1,1740 nM
